A selection: hits, their analogues and other compounds. The true share with any hit is near 7.5%.
ELG1 genotoxic: inducers of genotoxicity in HEK293T ELG1-luciferase cells | HEK293T ELG1-luciferase reporter, luminescence, 16 h | Potency, µM (doses to about 46 µM), inactives show at the top dose activity change, positive = activation, usual class: activators | hit rate 1.3% among 330,000 | AID 504466; also: % of control where 0% means no effect; nearly all actives have a fitted effect of over 60% in size
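DMSO vehicle served as control against compound-treated ELG1-luciferase HEK293T cells; exposure lasted 16 hr at 37 °C and 5% CO2, followed by ONE-Glo luminescence detection after 30 min.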
Rab9 prom act: Rab9 promoter activation | Huh7 Rab9 promoter-luciferase reporter, luminescence, 24 h | Potency, µM (highest dose often 9.22 µM), for inactives: top-dose activation, negative = inhibition, most hits filed as activators | hit rate 2.8% among 320,000 | AID 485297; also: % of control where 0% means no effect; nearly all actives have a fitted effect of over 60% in size
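Luminescence from Amplite-detected luciferase (10 minutes, ambient) reports Rab9 promoter activation. Before that, stable Rab9-luciferase Huh7 cells (1500/well, reduced-serum OP-MEM I plus 10% FBS) were exposed to compound for 24 hours at 37C.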
SMN2 splice up: SMN2 splice variant enhancement | Potency, µM (top dose mostly 46.1 µM), without a hit: at the highest dose activity change, positive = activation, usual class: activators | hit rate 2.8% among 210,000 | AID 1458 | HEK293 SMN2-luciferase splicing reporter, luminescence, 30-36 h; also: % of control where 0% means no effect; nearly all actives have a fitted effect of over 55% in size
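qHTS luciferase splicing reporter: luminescence rises when SMN2 exon 7 is included in transfected HEK293 cells. Compound exposure lasted 30-36 h at 37C, with 4.5 mM final sodium butyrate as control, followed by a ONE-Glo read.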
FLuc counter: counter-screen for miR-21 project: firefly luciferase inhibitors or activators; P08659; purified FLuc, Km substrates, luminescence inhibition; Potency, µM (doses to about 57.5 µM), for the others: top-dose activity change, negative = inhibition, most hits filed as inhibitors; hit rate 6.9% among 360,000; AID 588342;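 also: plate controls were vehicle for no effect and reference inhibitor for full effect; nearly all actives have a fitted effect of over 55% in size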
Target sequence (P08659 whole entry, looked up): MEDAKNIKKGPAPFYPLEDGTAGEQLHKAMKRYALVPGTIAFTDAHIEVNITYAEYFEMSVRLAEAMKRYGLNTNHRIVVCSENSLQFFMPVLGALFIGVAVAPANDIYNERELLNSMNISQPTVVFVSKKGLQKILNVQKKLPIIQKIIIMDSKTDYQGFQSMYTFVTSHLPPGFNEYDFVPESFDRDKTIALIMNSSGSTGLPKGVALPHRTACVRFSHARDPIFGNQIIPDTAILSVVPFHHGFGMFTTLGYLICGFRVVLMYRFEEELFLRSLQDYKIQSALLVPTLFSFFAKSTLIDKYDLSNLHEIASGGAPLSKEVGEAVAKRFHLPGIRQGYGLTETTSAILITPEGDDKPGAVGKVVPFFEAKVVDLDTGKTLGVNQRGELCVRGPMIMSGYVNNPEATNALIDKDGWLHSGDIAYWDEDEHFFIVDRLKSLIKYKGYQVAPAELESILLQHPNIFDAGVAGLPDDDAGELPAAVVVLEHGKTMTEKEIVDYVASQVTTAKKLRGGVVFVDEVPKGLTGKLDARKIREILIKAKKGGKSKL
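Purified P. pyralis luciferase (10nM final) with 10uM D-luciferin and 10uM ATP (Km levels) in 50mM Tris acetate pH 7.5, 10mM Mg acetate, 0.01% Tween-20, 0.05% BSA; qHTS 6-point titration, ~60 µM downward; luminescence read.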
NPC1 prom act: NPC1 promoter activation | Huh7 NPC1 promoter luciferase reporter, 24 h | Potency, µM (doses to about 9.22 µM), for the others: at the top dose activation, usual class: activators | hit rate 2.4% among 320,000; also: % of control where 0% means no effect; nearly all actives have a fitted effect of over 60% in size
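Luminescence read-out of NPC1 promoter-driven luciferase in stably transfected Huh7 cells; compounds delivered in DMSO and left 24 h at 37C, 5% CO2, qHTS titration format.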
KinaseGlo FLuc: counter-screen: inhibitors of Kinase-Glo firefly luciferase | Q27757 | hit rate 0.28% among 200,000 | Potency, µM (doses to about 38.3 µM), for inactives: top-dose activity change, negative = inhibition, actives largely listed as inhibitors | Kinase-Glo luciferase, ATP luminescence, 8 min | AID 1379; also: % is scaled to controls: 0 for no effect and ±100 for the full control effect; nearly all actives have a fitted effect of over 60% in size
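Compound is pinned into ATP-containing buffer (10 uM ATP, imidazole pH 7.2, 7 mM MgCl2). Kinase-Glo luciferase reagent is then added. Light output is recorded following an 8-min room-temperature incubation.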
Starred values were filed as active, the others as inactive; ? = inconclusive; . = no result given. Calls follow the shape of the dose curve; as a rule, active = well fitted curve in the direction sought with a large enough effect; inconclusive = small, poorly fitted or top-dose-only effect, or another doubt; inactive = no such curve, though single readings can be large; an effect the other way counts as inactive or inconclusive. Potency is read from the fitted curve at half-maximal effect.

SMILES | ELG1 genotoxic | Rab9 prom act | SMN2 splice up | FLuc counter | NPC1 prom act | KinaseGlo FLuc
Nc1ccc(C(=O)N/N=C/c2cccc(Oc3ccccc3)c2)cc1 | 5% | 9% | . | 12µM* | 0% | .
COc1ccc(NC(=O)CN(C)C(=O)c2cc(-c3ccc(Cl)cc3)nc3ccccc23)cc1 | -43% | -1% | . | 24µM* | 2% | .
CCCCOc1cccc(C(=O)N(Cc2ccc(N(C)C)cc2)C2CCS(=O)(=O)C2)c1 (stereo not drawn) | . | . | -15% | -6% | . | .
COC(=O)CNc1c(-c2ccccc2)nc2ccc(Br)cn12 | ? | ? | 29% | 7.6µM* | ? | -8%
Cc1ccnc(NCc2ccc(Br)cc2)c1 | 0% | 12% | . | ? | 22% | .
Cc1cccc(NC(=O)c2ccc(C(=O)Nc3cccc(C)c3)nc2)c1 | -2% | 12% | -31% | -12% | 11% | -3%
COCCN(C(=S)Nc1ccc(C)cc1)C(C)c1ccco1 (stereo not drawn) | 1% | -1% | . | 13µM* | 0% | .
Cc1ccc(CSc2nnc(SCC(=O)N/N=C/c3ccccc3OCC(=O)O)s2)cc1 | 0% | -4% | . | 1.5µM* | -2% | .
CC(=O)Nc1cccc(-c2nc3ccc(NC(C)=O)cc3[nH]2)c1 | 1% | -4% | -16% | 15µM* | 4% | -21%
CC(=O)Nc1ccc(-c2csc(Nc3ccc(S(N)(=O)=O)cc3)n2)cc1 | 5% | -4% | 7% | -3% | -12% | 0%
O=C(N/N=C/c1ccncc1)c1nc2ccccc2c(=O)[nH]1 | ? | 3% | . | -9% | -5% | .
O=C(NCCC1=CCCCC1)c1ccc2c(c1)sc1nc(-c3ccc(F)cc3)cn12 | . | . | . | -1% | . | .
COc1ccc(NC(=O)CCS(=O)(=O)c2cc3c(cc2C)NC(=O)CO3)cc1Cl | . | . | . | 3% | . | .
Cc1cccc(NC(=S)N2N=CCC2c2ccccc2)c1 (stereo not drawn) | ? | 20% | 5% | 21µM* | ? | -3%
Cc1cccc(C)c1OCC(=O)N(Cc1ccc(Cl)cc1)CC1CCCO1 (stereo not drawn) | . | . | . | -14% | . | .
COc1ccc(CNC(=O)CCc2c(C)nn(-c3ccc(N4CCOCC4)nn3)c2C)cc1 | . | . | . | -5% | . | .
COc1ccc2nc3ccccc3nc2c1N | 18µM* | 3.2µM* | . | 4.8µM* | 2.2µM* | .
COC(=O)CC(=O)CSc1nc2c(cc1C#N)CCCCC2 | ? | ? | ? | 5.4µM* | 22% | 3%
COc1ccc(Nc2nc(NN)nc(Nc3ccc(OC)cc3)n2)cc1 | -9% | -5% | . | 11µM* | 6% | .
Cc1ccnc(SCc2cn3c(C)cc(C)nc3n2)n1 | 6% | -2% | 23% | 0% | -2% | 2%
CCCN(C(=O)CCc1nc(-c2ccccc2F)no1)c1ccc(CC)cc1 | . | . | -17% | -1% | . | .
Cc1ccc(NC(=O)c2sc(-n3nc(C)c(Cc4ccc5c(c4)OCO5)c3C)nc2C)cc1C | . | . | . | -6% | . | .
O=C(CCc1nnc(C2CCCCC2)o1)N1CCN(c2ccccc2F)CC1 | ? | 3.5µM* | . | 12µM* | 2.5µM* | .
O=C(Cc1ccccc1)Nc1ccc(NC(=O)Cc2ccccc2)c(Cl)c1 | 1% | 1% | . | 0% | -7% | .
Cc1ccc(NC(=O)c2sc3nc(-c4ccc(F)cc4)cn3c2C)c(C)c1 | . | . | . | 1% | . | .
SMILES | ELG1 genotoxic | Rab9 prom act | SMN2 splice up | FLuc counter | NPC1 prom act | KinaseGlo FLuc
COc1ccc(/C=N\NC(=O)/C(=C\Nc2nccc(C)n2)NC(=O)c2ccccc2)cc1 | 0% | 0% | -7% | 15µM* | 0% | -20%
O=C1C2C3C=CC(C3)C2C(=O)N1c1ccc2c(c1)OCO2 (stereo not drawn) | -2% | -2% | . | -23% | 6% | 1%
Cc1ccc(CSc2nc3cccnc3n2Cc2nc(-c3ccccc3F)oc2C)cc1 | . | . | . | 5.4µM* | . | .
O=C(NCc1ccc2c(c1)CCO2)Nc1ccccc1 | ? | 3.2µM* | . | 15µM* | 3.5µM* | .
COc1ccc(OC)c(CNc2ncc(-c3ccc(Cl)cc3)n2C)c1 | . | . | 0% | -2% | . | .
Cc1ccc(-c2cc(C(=O)N3CCc4ccccc4C3)[nH]n2)cc1C | 14% | -1% | . | -11% | 13% | .
CCCCC/C=C\C/C=C\C/C=C\C=C\C(O)CCCC(=O)O (stereo not drawn) | . | . | 7% | . | . | -1%
O=C(c1ccccc1)c1ccc2nc(-c3ccc(NC(=O)c4ccccc4F)cc3)[nH]c2c1 | ? | 15% | -18% | -20% | 3% | -3%
O=c1c(C(c2ccccc2)c2c(O)sc3ccccc3c2=O)c(O)sc2ccccc12 | -17% | -3% | -25% | 12µM* | 1% | -1%
COc1cccc2oc3ccc(C#Cc4ccccn4)cc3c(=O)c12 | ? | 1.8µM* | . | 1.1µM* | 0.79µM* | .
Cc1ccc(/C=C2/Sc3ccc(C(=O)N4CCN(C)CC4)cc3NC2=O)cc1 | 2% | 0% | . | 15µM* | -1% | .
O=C(NCc1ccccc1Cl)C1CCCN(c2nc3ccsc3c(=O)s2)C1 (stereo not drawn) | 9% | -7% | -2% | -2% | -4% | -5%
Cc1ccc(COc2ccc(C)nc2[N+](=O)[O-])cc1 | 3.7µM* | 0.71µM* | . | 2.4µM* | 0.79µM* | .
O=[N+]([O-])c1ccc(N=Nc2ccc(O)cc2O)cc1 | 10% | 13% | -16% | 6µM* | 1% | ?
CCCCCC(=O)N1CC2(CC(c3cccc(NC(=O)COc4ccc(Cl)cc4)c3)=NO2)C[C@@H]1C(N)=O (stereo partly drawn) | -10% | -5% | . | 13µM* | -1% | .
C#CC(C)(CC)NC(=O)Cn1nnc(-c2ccc(OCc3ccccc3F)cc2)n1 (stereo not drawn) | . | . | -32% | ? | . | .
CCCCSc1nnc2c(n1)[nH]c1ccccc12 | ? | 1.3µM* | 3.5µM* | ? | ? | 0%
NNc1nc(-c2ccccc2Cl)nc2ccccc12 | 4% | 13% | . | -20% | 9% | .
CCOC(=O)c1ccc(NC(=O)C2CCN(C(=O)N3CC(C)Oc4ccc(C)cc43)CC2)cc1 (stereo not drawn) | . | . | . | -8% | . | .
COc1cccc(C(=O)Nc2cc(C(=O)NCc3ccc(C)cc3)ccc2N2CCC3(CC2)CC(c2cccc(Br)c2)=NO3)c1 | 2% | 1% | . | -4% | 0% | .
COc1ccc(/C=C/C(=O)Nc2ccc3nc4c(c(Nc5ccc(OC)c(OC)c5)c3c2)CCCC4)cc1 | . | . | -81% | -6% | . | .
CC1Cc2cc(-c3csc(N)n3)ccc2O1 (stereo not drawn) | ? | 1.3µM* | . | 9.5µM* | ? | .
COC(=O)N/N=C/c1ccc(Oc2ccccc2)cc1 | ? | ? | 11µM* | 15µM* | ? | -3%
Cc1ccsc1/C=C1\SC(N)=NC1=O | 14% | 25% | 15% | ? | 18% | -9%
CC(C)c1ccc(O)c(NC(=S)NC(=O)c2ccc3c(c2)OCO3)c1 | 22% | ? | . | 6.7µM* | 2.2µM* | .

Bioassay records deposited in PubChem by National Center for Advancing Translational Sciences (NCATS).
